Pf growth 96h: Primary qHTS for delayed death inhibitors of the malarial parasite plastid, 96 hour incubation; P. falciparum luciferase reporter growth, 96 h; Potency, µM (highest dose often 28.7 µM), without a hit: at the top dose activity change, negative = inhibition, hits mostly inhibitors; 320,000 compounds, 6.9% hits; note: % is set by controls: 0 for no effect and ±100 for the full control effect
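Infected RBCs, 2% Hct / 0.05% parasitemia final; luciferase-reporter P. falciparum; cpd 96 h, 37 C, 5% CO2; luciferase detection reagent; luminescence.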
Pf growth 48h: Primary qHTS for delayed death inhibitors of the malarial parasite plastid, 48 hour incubation; P. falciparum luciferase growth in erythrocytes, 48 h; Potency, µM (doses to about 28.7 µM), for the others: at the top dose activity change, negative = inhibition, hits mostly inhibitors; 310,000 compounds, 5.9% hits; AID 504832, 2011; note: % is set by controls: 0 for no effect and ±100 for the full control effect
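Luciferase-expressing P. falciparum in infected erythrocytes (2% hematocrit, 0.1% parasitemia final) in RPMI 1640/0.5% Albumax were exposed to compound for 48 hours at 37 C, 5% CO2; growth read as luminescence.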
NS1 function inh: qHTS Assay for Inhibitors of Influenza NS1 Protein Function; AID 2326, 2010; 270,000 compounds, 0.4% hits; Potency, µM (doses to about 46.1 µM), for inactives: at the top dose activity, positive = more growth; calls by dose curve; note: actives are rising curves; nearly all actives have a fitted effect of over 50% in size
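Growth recovery, yeast-based: influenza A NS1 expressed in S. cerevisiae causes slow growth, and suppressors are detected by OD600. The parent strain without NS1 is used as positive control.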
RE007 growth inh: qHTS Assay for Inhibitors of the HIV-1 protein Vpr; S. pombe RE007 Vpr strain, BacTiter-Glo ATP luminescence, 24 h; Potency, µM (doses to about 92.2 µM), for inactives: at the top dose activity change, negative = less growth, hits mostly inhibitors; 360,000 compounds, 0.21% hits; AID 651644, 2012; active = well fitted falling curve with a large enough effect; inconclusive = small, poorly fitted or top-dose-only effect; inactive = no such curve, though single readings can be large or run the other way; note: % is set by controls: 0 for no effect and ±100 for the full control effect; nearly all actives have a fitted effect of over 50% in size
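Fission yeast strain RE007, carrying one chromosomally integrated HIV-1 vpr copy, was seeded at OD 0.01 in PMG+AL medium with 23 nL pinned compound. After 24 h at 30 °C and 99% humidity, viability was read by BacTiter-Glo luminescence.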
SARS PLpro yeast: qHTS of Yeast-based Assay for SARS-CoV PLP; S. cerevisiae expressing SARS-CoV PLpro, growth rescue; 330,000 compounds, 0.19% hits; AID 485353, 2010; Potency, µM (series often up to 32.9 µM), for the others: top-dose activity, positive = growth rescue, usual class: activators; calls by dose curve; note: 0% is about no effect; nearly all actives have a fitted effect of over 55% in size
* = called active by the depositor; ? = inconclusive; . = no result shown; [ ] = dose if it differs, or a comment. Rows were chosen to be rich in hits. Some 9.5% of all compounds tested hit in one or more screens of this group. Unless noted, calls come from the whole dose curve; as a rule, active = well fitted inhibition curve with a large enough effect; inconclusive = small, poorly fitted or top-dose-only effect, or another doubt; inactive = no such curve, though single readings can be large or run the other way. Potency is the fitted concentration of half-maximal effect.

SMILES	Pf growth 96h	Pf growth 48h	NS1 function inh	RE007 growth inh	SARS PLpro yeast
O=C(COc1ccc(Br)cc1)N1CCN(S(=O)(=O)/C=C/c2ccccc2)CC1	11.7µM*	?	-17.5%	-3.9%	-4.6%
O=C(CCN1CCN(Cc2ccccc2)CC1)NNC(=O)Nc1cccc(Cl)c1	156.0%	?	11.2%	-1.8%	-2.8%
Cc1ccsc1CNCC(O)c1ccccc1 (stereo not given)	-25.8%	11.7µM*	5.7%	-2.5%	4.0%
COc1cc(/C=C2\SC(=Nc3ccccc3OC)NC2=O)ccc1O	22.2%	-16.4%	-2.9%	-2.3%	0.6%
O=C1CC(c2ccccc2)CC(O)=C1C=NCc1ccc(Cl)c(Cl)c1 (stereo not given)	?	5.0%	8.2%	-16.2%	-21.4%
OC(CNC1CCCCC1)CON=C1CCSc2c(Cl)cccc21 (stereo not given)	.	.	.	3.2%	.
COc1ccc2nc3cc(Cl)ccc3c(Nc3cc(CN4CCCC4)c(O)c(CN4CCCC4)c3)c2n1	?	0.0522µM*	-17.3%	.	-16.0%
CNS(=O)(=O)c1cccc(C(=O)OCc2cc(=O)oc3c(C)c(O)ccc23)c1	?	?	-2.6%	1.3%	-7.7%
CC1CCN(S(=O)(=O)c2ccc(C(=O)Nc3nnc(-c4ccncc4)o3)cc2)CC1	?	?	.	8.3%	1.2%
Cc1ccc(NS(=O)(=O)c2ccc(NC(=O)c3cccc(NC(=O)C(C)C)c3)cc2)cc1	1.65µM*	17.1%	4.6%	0.2%	5.9%
Cc1cccc(-c2cc(C(=O)NCc3ccccn3)c3ccccc3n2)c1	?	?	-18.1%	-18.1%	-8.1%
O=C(/C=C/c1cccnc1)c1ccc(O)cc1	-9.3%	?	3.4%	-2.5%	-0.4%
O=[N+]([O-])c1ccc(/C=N/Nc2ccnc3cc(Cl)ccc23)o1	?	2.33µM*	-88.8%	-9.5%	-13.1%
COc1cc(-c2nnc(SCC(=O)c3ccc(C)cc3)o2)cc(OC)c1OC	?	0.9%	-3.8%	-4.0%	-3.4%
CCC(C)(C)NC(=O)C(c1ccc(OC)cc1)N(C(=O)CCC(=O)Nc1cc(C)on1)c1ccc2c(c1)OCO2 (stereo not given)	?	?	-9.9%	-21.8%	5.6%
O=C(CCCCCNC(=O)c1ccccc1)N/N=C/c1ccc(F)cc1	?	13.1µM*	-5.0%	11.5%	0.3%
Cc1c(C)c2c(OCC(=O)Nc3ccc(CCO)cc3)cc3c(c2oc1=O)CCC(C)(C)O3	13.1µM*	8.28µM*	5.6%	17.6%	-1.5%
CC1CN(CC(=O)Nc2cc(S(=O)(=O)N3CCCC3)ccc2Cl)CC(C)O1 (stereo not given)	?	-27.8%	.	-12.1%	1.7%
Cc1ccc(-c2nnc(N3CCN(C(=O)COc4ccccc4)CC3)c3ccccc23)cc1	5.22µM*	.	-77.9%	1.1%	-25.5%
Cc1ccc(S(=O)(=O)N2CCCCC2)cc1NC(=O)c1ccc(Cl)nc1	?	?	.	7.1%	-1.2%
COc1ccccc1NS(=O)(=O)c1cccc(NC(=O)NCCCl)c1	11.7µM*	0.0%	0.7%	-2.2%	7.3%
O=C(Oc1ccc(C(=S)N2CCOCC2)cc1)c1ccc([N+](=O)[O-])cc1	1.47µM*	13.2%	7.5%	-3.0%	-3.3%
N#CCC(=O)Nc1ccc(C(=O)OCC(=O)N2CCN(C(=O)c3ccco3)CC2)cc1	.	.	.	-3.2%	7.1%
COc1cccc(CN(C)C(=O)c2cccc(S(=O)(=O)N3CCN(c4ccccc4)CC3)c2)c1OC	.	.	.	-8.0%	.
CCOc1ccc(CCNC(=O)COC(=O)c2ccc(C)s2)cc1OCC	10.4µM*	-11.1%	6.6%	2.7%	-6.1%
SMILES	Pf growth 96h	Pf growth 48h	NS1 function inh	RE007 growth inh	SARS PLpro yeast
O=c1c(S(=O)(=O)c2ccc(Cl)cc2)cn(Cc2ccccc2)c2ccc(F)cc12	11.7µM*	?	6.8%	-8.2%	-4.4%
CC(OC(=O)c1ccc(O)cc1)C(=O)Nc1nc(-c2ccccc2)cs1 (stereo not given)	?	6.57µM*	.	8.6%	-2.5%
Cc1cccc(NC(=O)[C@H](Cc2c[nH]c3ccccc23)NC(=O)[C@@H]2Cc3ccccc3CN2)c1	11.7µM*	8.28µM*	13.5%	-25.8%	-8.9%
Cc1ccc2c(c1)N(C(=O)CCC(=O)N1CCC(C(N)=O)CC1)CC(C)O2 (stereo not given)	13.1µM*	-5.2%	12.7%	5.3%	-1.1%
CCN(CC)c1cc2nc(C)n(Cc3ccccc3)c(=O)c2cc1NC(=O)C1CC1	18.4%	7.38µM*	1.9%	13.8%	9.5%
Cc1ccc(S(=O)(=O)N2CCN(C(=O)c3ccccn3)CC2)cc1	19.8%	-7.1%	.	-5.4%	0.6%
NC(c1csc(Nc2nccc(C(F)(F)F)n2)n1)C1CCCCC1 (stereo not given)	.	.	.	-0.3%[18.4 µM]	.
COc1cccc(-n2c(Cc3cc(=O)[nH]c(=O)[nH]3)nnc2SCC(=O)NC2CCCCC2)c1	?	.	-0.5%	0.5%	-3.3%
O=C1CC(c2ccccc2)CC(O)=C1C=NCc1ccncc1 (stereo not given)	11.7µM*	9.0%	.	-13.5%	0.2%
[Cu].[NH-][C@H](CC(=O)O)C(=O)O.[NH-][C@H](CC(=O)O)C(=O)O	.	.	-5.6%	.	.
CCOC(=O)c1sc(=S)n(-c2ccc(F)c(F)c2)c1N	?	5.2%	-116.1%	-1.8%	-6.0%
CN1C(=O)C(C)(C)c2cc(S(=O)(=O)N3CCC(C(=O)NCc4ccc(F)cc4)CC3)ccc21	13.1µM*	?	-21.4%	4.5%	1.3%
CC1=C(c2ccc(NN=C(C#N)C#N)cc2)NNC(=O)C1	-16.7%	0.8%	.	.	.
N#Cc1c(N)sc2c1CCN(CCc1ccccc1)C2	78.9%	10.4µM*	4.1%	6.4%	-14.2%
N#CCCN(C(=O)COC(=O)CNS(=O)(=O)c1ccc2ccccc2c1)c1ccccc1	9.5%	6.1%	.	-15.9%	3.3%
CS(=O)(=O)N(CC(=O)N1CCN(Cc2ccccc2)CC1)c1cccc(F)c1	20.1%	11.9%	-7.1%	3.5%	2.3%
CN(Cc1ccccc1)CC(O)COc1ccc(CNCCc2ccncc2)cc1 (stereo not given)	-47.2%	5.22µM*	-2.8%	-14.6%	-0.4%
OC1C2(Cc3ccccc3)CN3CCN(C2)CC1(Cc1ccccc1)C3 (stereo not given)	0.928µM*	?	-3.1%	-13.1%	-0.8%
O=C(CN1CCN(Cc2ccccc2)CC1)N1CCCc2c1c(=O)oc1ccc(O)cc21	-17.0%	2.94µM*	-4.5%	-4.2%	-1.2%
COc1ccc(C2CC(c3ccccc3)n3nnnc3N2)cc1 (stereo not given)	-32.9%	.	-2.2%	-3.7%	-4.8%
O=C(c1cccs1)N1CCN(c2nnc(-c3ccccc3)c3ccccc23)CC1	?	?	-38.5%	38.1%	-3.1%
CC(C)CNC(=O)CSc1nnc2ccccn12	-0.5%	16.1%	.	2.3%	1.9%

Screens (PubChem)
